Measurements published in ChEMBL document CHEMBL4513141, “CO-ADD screening of NIH (USA) - Clinical Collection” (2021).
Results with a measured potency or affinity are listed apart.

Tested on: Staphylococcus aureus
Details: Concentration 20 uM; ASSAY_TEST Inhibition of Bacterial Growth; detection method Absorption (OD600); MEDIA CAMHB; plate type 384well; NBS; CORNING #3640; time 18 hr

How did the Inhibition turn out when `NS(=O)(=O)Cc1noc2ccccc12` [ZONISAMIDE] was run?
Its Inhibition is 1.04%.

How did the Inhibition turn out when `COCCCC/C(=N\OCCN)c1ccc(C(F)(F)F)cc1.O=C(O)/C=C\C(=O)O` [FLUVOXAMINE MALEATE] was run?
Its Inhibition is 7.49%.

Which Inhibition does the source give for `CN1CCN(c2nc3cc(C(F)(F)F)ccc3n3cccc23)CC1.O=C(O)/C=C\C(=O)O.O=C(O)/C=C\C(=O)O` here?
Its Inhibition is 3.37%.

How did the Inhibition turn out when `COc1cc(/C=C/c2ccc(O)cc2)cc(OC)c1` [PTEROSTILBENE] was run?
Its Inhibition is 13.68%.

How did the Inhibition turn out when `CC(C)[C@H](N)C(=O)OCCOCn1cnc2c(=O)nc(N)[nH]c21.Cl` [VALACYCLOVIR HYDROCHLORIDE] was run?
Its Inhibition is 12.39%.

Which Inhibition does the source give for `CC(C)(C)C(O)/C=C/c1ccc2c(c1)OCO2` (stereo not given) [STIRIPENTOL] here?
The Inhibition was 0.92%.

For `O=C1N[C@H](C(=O)O)CS1` [PROCYSTEINE], which Inhibition is on record?
The Inhibition was 10.52%.

With `Cl.OC(CCN1CCCC1)(c1ccccc1)C1CCCCC1` (stereo not given) [PROCYCLIDINE HYDROCHLORIDE] as the molecule, how does the Inhibition read?
The Inhibition was 17.75%.

How did the Inhibition turn out when `COCCOC(=O)C1=C(C)NC(C)=C(C(=O)OC(C)C)C1c1cccc([N+](=O)[O-])c1` (stereo not given) [NIMODIPINE] was run?
The Inhibition was 7.57%.

With `C=C[C@H]1CN2CC[C@H]1C[C@@H]2[C@@H](O)c1ccnc2ccc(OC)cc12` [QUINIDINE] as the molecule, how does the Inhibition read?
Its Inhibition is 10.07%.

How did the Inhibition turn out when `CCC(=C(c1ccccc1)c1ccc(OCCN(C)C)cc1)c1ccccc1` was run?
The Inhibition was 2.87%.

For `Cc1nc2ccccn2c(=O)c1CCN1CCC(C(=O)c2ccc(F)cc2)CC1` [PIRENPERONE], which Inhibition is on record?
The Inhibition was 1.36%.

For `CCCC(CCC)C(=O)O` [VALPROIC ACID], which Inhibition is on record?
Its Inhibition is 9.7%.

`O=C(O)c1cccnc1` [NIACIN] was tested. Which Inhibition did it give?
The Inhibition was 1.53%.

`C=C(CC)C(=O)c1ccc(OCC(=O)O)c(Cl)c1Cl` [ETHACRYNIC ACID] was tested. Which Inhibition did it give?
Its Inhibition is 39.53%.

For `NC(CO)(CO)CO.O=C(c1ccccc1)c1ccc2n1CCC2C(=O)O` (stereo not given) [KETOROLAC TROMETHAMINE], which Inhibition is on record?
Its Inhibition is 4.45%.

Which Inhibition does the source give for `Cc1cccc(C)c1NC(=O)C(C)N` (stereo not given) [TOCAINIDE] here?
The Inhibition was 2.4%.

How did the Inhibition turn out when `C[C@@H]1C[C@H]2[C@@H]3CCC4=CC(=O)C=C[C@]4(C)[C@@]3(F)[C@@H](O)C[C@]2(C)[C@H]1C(=O)CO` [DESOXIMETASONE] was run?
The Inhibition was 0.95%.

For `Cl.Clc1ccc2nsnc2c1NC1=NCCN1` [TIZANIDINE HYDROCHLORIDE], which Inhibition is on record?
The Inhibition was -18.93%.

How did the Inhibition turn out when `CN(C)CCC(c1ccc(Cl)cc1)c1ccccn1.O=C(O)/C=C\C(=O)O` (stereo not given) [CHLORPHENIRAMINE MALEATE] was run?
Its Inhibition is -22.38%.

For `Nc1nnc(-c2cccc(Cl)c2Cl)c(N)n1` [LAMOTRIGINE], which Inhibition is on record?
The Inhibition was 8.71%.

`OCCN1C[C@H](O)[C@@H](O)[C@H](O)[C@H]1CO` [MIGLITOL] was tested. Which Inhibition did it give?
Its Inhibition is 16.69%.

With `COC(=O)Nc1nc2cc(C(=O)c3ccccc3)ccc2[nH]1` [MEBENDAZOLE] as the molecule, how does the Inhibition read?
The Inhibition was 7.86%.

With `CC(=O)O.CNC(=N)NCCC[C@H](N)C(=O)O` [TILARGININE ACETATE] as the molecule, how does the Inhibition read?
Its Inhibition is -13.73%.

Which Inhibition does the source give for `CC(=O)OCC(=O)NCCCOc1cccc(CN2CCCCC2)c1.Cl` [ROXATIDINE ACETATE HYDROCHLORIDE] here?
Its Inhibition is 9.98%.

`O=C1CCC(N2C(=O)c3ccccc3C2=O)C(=O)N1` (stereo not given) [THALIDOMIDE] was tested. Which Inhibition did it give?
The Inhibition was 9.61%.

`CC(CCc1ccccc1)NCC(O)c1ccc(O)c(C(N)=O)c1.Cl` (stereo not given) [LABETALOL HYDROCHLORIDE] was tested. Which Inhibition did it give?
Its Inhibition is 13.4%.

Tested on: Escherichia coli
Details: Concentration 20 uM; ASSAY_TEST Inhibition of Bacterial Growth; detection method Absorption (OD600); MEDIA CAMHB; plate type 384well; NBS; CORNING #3640; time 18 hr

For `CCCc1nc(C)c2c(O)nc(-c3cc(S(=O)(=O)N4CCN(CC)CC4)ccc3OCC)nn12.O=C(O)CC(O)(CC(=O)O)C(=O)O`, which Inhibition is on record?
The Inhibition was -4.2%.

For `CN1CC(=O)N2[C@H](c3ccc4c(c3)OCO4)c3[nH]c4ccccc4c3C[C@@H]2C1=O`, which Inhibition is on record?
The Inhibition was 0.57%.

`CC(=O)C1(O)CCC2C3CC(C)C4=CC(=O)C=CC4(C)C3(F)C(O)CC21C` (stereo not given) was tested. Which Inhibition did it give?
Its Inhibition is 2.15%.

With `CCC1=C(C)CN(C(=O)NCCc2ccc(S(=O)(=O)NC(=O)N[C@H]3CC[C@H](C)CC3)cc2)C1=O` [GLIMEPIRIDE] as the molecule, how does the Inhibition read?
Its Inhibition is 1.16%.

Which Inhibition does the source give for `Nc1ncnc2c1ncn2[C@@H]1O[C@H](CO)[C@@H](O)[C@@H]1O` [VIDARABINE] here?
The Inhibition was 6.8%.

For `NS(=O)(=O)c1cc2c(cc1C(F)(F)F)NCNS2(=O)=O` [HYDROFLUMETHIAZIDE], which Inhibition is on record?
Its Inhibition is 7.25%.

Which Inhibition does the source give for `C[C@@H](O)[C@H]1C(=O)N2C(C(=O)O)=C(S[C@@H]3CN[C@H](C(=O)N(C)C)C3)[C@H](C)[C@H]12` [MEROPENEM] here?
Its Inhibition is 7.87%.

How did the Inhibition turn out when `Cl.O.c1cnc(N2CCN(Cc3ccc4c(c3)OCO4)CC2)nc1` was run?
The Inhibition was -1.86%.

With `O=C(CCCN1CC=C(n2c(=O)[nH]c3ccccc32)CC1)c1ccc(F)cc1` [DROPERIDOL] as the molecule, how does the Inhibition read?
Its Inhibition is -7.37%.

Which Inhibition does the source give for `Cl.O.O=C(c1ccc(F)cc1)C1CCN(CCn2c(=S)[nH]c3ccccc3c2=O)CC1` here?
Its Inhibition is 1.4%.

`O=C(O[C@H]1[C@H](Oc2ccccc2COC(=O)C2(O)C=CCCC2=O)O[C@H](CO)[C@@H](O)[C@@H]1O)c1ccccc1` (stereo not given in full) [TREMULACIN] was tested. Which Inhibition did it give?
Its Inhibition is 0.23%.

`NS(=O)(=O)Cc1noc2ccccc12` [ZONISAMIDE] was tested. Which Inhibition did it give?
Its Inhibition is 0.42%.

With `COCCCC/C(=N\OCCN)c1ccc(C(F)(F)F)cc1.O=C(O)/C=C\C(=O)O` [FLUVOXAMINE MALEATE] as the molecule, how does the Inhibition read?
The Inhibition was 3.58%.

How did the Inhibition turn out when `CN1CCN(c2nc3cc(C(F)(F)F)ccc3n3cccc23)CC1.O=C(O)/C=C\C(=O)O.O=C(O)/C=C\C(=O)O` was run?
The Inhibition was 4.75%.

For `COc1cc(/C=C/c2ccc(O)cc2)cc(OC)c1` [PTEROSTILBENE], which Inhibition is on record?
The Inhibition was 1.16%.

`CC(C)[C@H](N)C(=O)OCCOCn1cnc2c(=O)nc(N)[nH]c21.Cl` [VALACYCLOVIR HYDROCHLORIDE] was tested. Which Inhibition did it give?
Its Inhibition is 2.88%.

With `CC(C)(C)C(O)/C=C/c1ccc2c(c1)OCO2` (stereo not given) [STIRIPENTOL] as the molecule, how does the Inhibition read?
The Inhibition was 6.07%.

`O=C1N[C@H](C(=O)O)CS1` [PROCYSTEINE] was tested. Which Inhibition did it give?
The Inhibition was 6.28%.

`Cl.OC(CCN1CCCC1)(c1ccccc1)C1CCCCC1` (stereo not given) [PROCYCLIDINE HYDROCHLORIDE] was tested. Which Inhibition did it give?
The Inhibition was -5.9%.

How did the Inhibition turn out when `COCCOC(=O)C1=C(C)NC(C)=C(C(=O)OC(C)C)C1c1cccc([N+](=O)[O-])c1` (stereo not given) [NIMODIPINE] was run?
Its Inhibition is 4.2%.

For `C=C[C@H]1CN2CC[C@H]1C[C@@H]2[C@@H](O)c1ccnc2ccc(OC)cc12` [QUINIDINE], which Inhibition is on record?
The Inhibition was -1.55%.

Which Inhibition does the source give for `CCC(=C(c1ccccc1)c1ccc(OCCN(C)C)cc1)c1ccccc1` here?
Its Inhibition is 6.04%.

`Cc1nc2ccccn2c(=O)c1CCN1CCC(C(=O)c2ccc(F)cc2)CC1` [PIRENPERONE] was tested. Which Inhibition did it give?
The Inhibition was 7.4%.

With `CCCC(CCC)C(=O)O` [VALPROIC ACID] as the molecule, how does the Inhibition read?
Its Inhibition is -0.41%.

For `O=C(O)c1cccnc1` [NIACIN], which Inhibition is on record?
Its Inhibition is -3.09%.

Which Inhibition does the source give for `C=C(CC)C(=O)c1ccc(OCC(=O)O)c(Cl)c1Cl` [ETHACRYNIC ACID] here?
The Inhibition was 0.95%.

`NC(CO)(CO)CO.O=C(c1ccccc1)c1ccc2n1CCC2C(=O)O` (stereo not given) [KETOROLAC TROMETHAMINE] was tested. Which Inhibition did it give?
The Inhibition was -3.99%.

`Cc1cccc(C)c1NC(=O)C(C)N` (stereo not given) [TOCAINIDE] was tested. Which Inhibition did it give?
Its Inhibition is 3.98%.

Which Inhibition does the source give for `C[C@@H]1C[C@H]2[C@@H]3CCC4=CC(=O)C=C[C@]4(C)[C@@]3(F)[C@@H](O)C[C@]2(C)[C@H]1C(=O)CO` [DESOXIMETASONE] here?
Its Inhibition is 7.14%.

`Cl.Clc1ccc2nsnc2c1NC1=NCCN1` [TIZANIDINE HYDROCHLORIDE] was tested. Which Inhibition did it give?
Its Inhibition is 6.6%.

With `CN(C)CCC(c1ccc(Cl)cc1)c1ccccn1.O=C(O)/C=C\C(=O)O` (stereo not given) [CHLORPHENIRAMINE MALEATE] as the molecule, how does the Inhibition read?
Its Inhibition is 7.3%.

`Nc1nnc(-c2cccc(Cl)c2Cl)c(N)n1` [LAMOTRIGINE] was tested. Which Inhibition did it give?
Its Inhibition is 4.49%.

How did the Inhibition turn out when `OCCN1C[C@H](O)[C@@H](O)[C@H](O)[C@H]1CO` [MIGLITOL] was run?
Its Inhibition is 5.82%.

`COC(=O)Nc1nc2cc(C(=O)c3ccccc3)ccc2[nH]1` [MEBENDAZOLE] was tested. Which Inhibition did it give?
Its Inhibition is 3.86%.

With `CC(=O)O.CNC(=N)NCCC[C@H](N)C(=O)O` [TILARGININE ACETATE] as the molecule, how does the Inhibition read?
Its Inhibition is 6.22%.

For `CC(=O)OCC(=O)NCCCOc1cccc(CN2CCCCC2)c1.Cl` [ROXATIDINE ACETATE HYDROCHLORIDE], which Inhibition is on record?
Its Inhibition is 5.49%.

Which Inhibition does the source give for `O=C1CCC(N2C(=O)c3ccccc3C2=O)C(=O)N1` (stereo not given) [THALIDOMIDE] here?
Its Inhibition is -2.18%.

Which Inhibition does the source give for `CC(CCc1ccccc1)NCC(O)c1ccc(O)c(C(N)=O)c1.Cl` (stereo not given) [LABETALOL HYDROCHLORIDE] here?
The Inhibition was 1.62%.
